Screening data from PubChem.
TexasRed fluor: Texas Red fluorescence interference in TRb-SRC2 counter-screen; TRb/SRC2 Texas Red total fluorescence interference; Potency, µM (doses to about 106 µM), for inactives: at the highest dose fluorescence change, negative = quenching; actives 0.29% (n = 280,000); AID 1479; active = well fitted curve in either direction with a large enough effect; inconclusive = small, poorly fitted or top-dose-only effect
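Flags fluorescent or light-absorbing compounds by total fluorescence, S + 2P, at 555 nm excitation and 632 nm emission. Mixture: 20 nM Texas Red SRC2 peptide, 0.6 uM human TRb LBD, 1 uM T3, 5% DMSO; compound exposure 5 h at ambient temperature.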
TRb-SRC2 inh: disrupts binding of human TR beta to SRC2. P10828. TRbeta-SRC2 peptide binding, fluorescence polarization; receptor liganded with 1 µM T3. Potency, µM (top dose mostly 106 µM), for inactives: at the highest dose activity change, negative = inhibition, usual class: inhibitors. actives 0.065% (n = 280,000). AID 1469;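 also: plate controls were bound peptide for no effect and peptide without receptor for full effect; nearly all actives have a fitted effect of over 50% in size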
Target sequence (P10828 whole entry, looked up): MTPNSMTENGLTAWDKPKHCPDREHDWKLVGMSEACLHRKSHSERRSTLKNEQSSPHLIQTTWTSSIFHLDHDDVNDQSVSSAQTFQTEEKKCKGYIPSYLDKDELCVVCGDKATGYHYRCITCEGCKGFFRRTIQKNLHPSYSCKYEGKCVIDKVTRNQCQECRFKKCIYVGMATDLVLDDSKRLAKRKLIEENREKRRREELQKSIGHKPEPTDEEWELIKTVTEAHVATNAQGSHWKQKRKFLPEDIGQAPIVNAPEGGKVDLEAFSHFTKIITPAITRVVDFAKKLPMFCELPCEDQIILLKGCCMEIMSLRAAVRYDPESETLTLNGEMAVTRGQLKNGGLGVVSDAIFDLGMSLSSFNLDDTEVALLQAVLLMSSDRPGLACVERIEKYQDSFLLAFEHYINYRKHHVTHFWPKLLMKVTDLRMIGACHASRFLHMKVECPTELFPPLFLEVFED
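Human TRb LBD (0.6 uM) plus Texas Red-labeled SRC2 peptide (20 nM), 1uM T3, 5% DMSO, 5 hr at ambient temperature. Decreased polarization (555/632 nm) flags inhibition; data normalized to free and bound peptide controls.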
Tau fluor cs: counter-screen for tau fibril formation inhibitors. actives 0.93% (n = 280,000). Potency, µM (doses to about 57.7 µM), inactives show top-dose activity change, negative = decrease. tau K18 P301L Alexa594 fluorescence, heparin fibrillization; also: nearly all actives have a fitted effect of over 55% in size
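Human tau K18 P301L (15 uM unlabeled, 0.24 uM Alexa 594-labeled) in 100 mM sodium acetate pH 7 with 20 uM heparin, 6 hr at 37 C. ThT 30 uM added, 1 hr ambient; Alexa 594 FP and total fluorescence read at 555/632 nm.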
Tau fibril FP: tau fibrillization inhibition (FP) | P10636 | K18 P301L tau heparin fibrillization, Alexa594 FP, 6 h | Potency, µM (doses to about 57.7 µM), for the others: top-dose activity, negative = inhibition, most hits filed as inhibitors | actives 0.39% (n = 280,000) | AID 1468; also: nearly all actives have a fitted effect of over 55% in size
Target sequence (P10636 561-689 P618L limits assumed): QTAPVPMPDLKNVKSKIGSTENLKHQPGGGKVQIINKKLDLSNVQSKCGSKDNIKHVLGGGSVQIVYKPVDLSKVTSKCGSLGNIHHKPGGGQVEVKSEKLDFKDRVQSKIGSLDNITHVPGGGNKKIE
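Read-out: fluorescence polarization of Alexa 594-labeled tau (0.24 uM), 555 nm excitation, 632 nm emission. Mixtures held 15 uM unlabeled K18 P301L, compound and 20 uM heparin, pH 7 acetate buffer, incubated 6 hr at 37 C.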
Tau fibril ThT: blocks human tau fibril formation measured by thioflavin T. Potency, µM (titrated, usually from 57.4 µM), inactives show top-dose activity, negative = inhibition, hits mostly inhibitors. AID 1460. actives 2.1% (n = 270,000). P10636. recombinant tau K18 P301L (four-repeat tau fragment), heparin-induced fibrillization, ThT fluorescence; also: nearly all actives have a fitted effect of over 55% in size
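Heparin-induced fibrillization of the P301L-mutant K18 repeat-domain fragment of human tau was followed by ThT binding in quantitative high-throughput format.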
An asterisk follows results filed as active; ! = repeats disagree; [ ] = remark or other dose. In the library only some 3.1% were active in any assay of this set; here they are far more common. Unless noted, calls follow the shape of the dose curve; as a rule, active = well fitted curve in the direction sought with a large enough effect; inconclusive = small, poorly fitted or top-dose-only effect, or another doubt; inactive = no such curve, though single readings can be large; an effect the other way counts as inactive or inconclusive. Unless noted, % is scaled to controls: 0 for no effect and ±100 for the full control effect; potency is read from the fitted curve at half-maximal effect.

For O=C(Oc1ccc(Br)cc1C(=S)N1CCCC1)c1ccccc1F the results were TexasRed fluor 0%, TRb-SRC2 inh -3%, Tau fluor cs -22%, Tau fibril FP -12% and Tau fibril ThT inconclusive.
For CCCCCCCC/C=C\CCCCCCCCOC[C@H](COP(=O)([O-])OCC[N+](C)(C)C)OC(C)=O the results were TexasRed fluor -2%, TRb-SRC2 inh -1%, Tau fluor cs -8%, Tau fibril FP -3% and Tau fibril ThT -9%.
`Cc1cc(Cl)ccc1OCC(=O)N/N=C1\CC2C=CCC12` (stereo unspecified) gave TexasRed fluor -3%, TRb-SRC2 inh -2%, Tau fluor cs -8%, Tau fibril FP 4% and Tau fibril ThT -18%.
For O=C(N/N=C/c1ccc(O)cc1)c1[nH]c2ccc(Br)cc2c1-c1ccccc1 the results were TexasRed fluor -1%, TRb-SRC2 inh -5%, Tau fluor cs 13µM*[quencher], Tau fibril FP inconclusive and Tau fibril ThT -15%.
Screening COc1ccccc1Nc1nc(-c2cccc([N+](=O)[O-])c2)cs1 returned TexasRed fluor -6%, TRb-SRC2 inh -5%, Tau fluor cs 14µM*[quencher], Tau fibril FP 1% and Tau fibril ThT inconclusive.
`COC/C=C/C1=CC2=CC(=O)C(C)(OC(=O)c3cnc4ccccc4n3)C(=O)C2=CN1c1ccc(OC)cc1` (stereo unspecified) gave TexasRed fluor 0%[11.2 µM], TRb-SRC2 inh -1%[11.2 µM], Tau fluor cs -8%[11.6 µM], Tau fibril FP 2%[11.6 µM] and Tau fibril ThT -18%[11.5 µM].
For Cc1cccc(NC(=O)Cn2ncc3c4ccccc4n(Cc4ccccc4)c3c2=O)c1C the results were TexasRed fluor -2%, TRb-SRC2 inh 3%, Tau fluor cs -11%, Tau fibril FP -4% and Tau fibril ThT -6%.
`CN(C)S(=O)(=O)c1ccc(C(=O)NCCSc2c(-c3ccc(Cl)cc3)[nH]c3ccccc23)cc1` gave TexasRed fluor -1%, TRb-SRC2 inh -1%, Tau fluor cs 14µM*[quencher], Tau fibril FP -15% and Tau fibril ThT -12%.
For CC(=O)N1N=C(c2ccco2)CC1c1ccc(Br)cc1 (stereo unspecified) the results were TexasRed fluor -1%, TRb-SRC2 inh -13%, Tau fluor cs -3%, Tau fibril FP 2% and Tau fibril ThT -2%.
Cc1ccc(C2=N/C(=C\c3c(C)nn(-c4ccccc4)c3N3CCCC3)C(=O)O2)cc1 was read as TexasRed fluor 1%, TRb-SRC2 inh -1%, Tau fluor cs -16%, Tau fibril FP 2% and Tau fibril ThT 13µM*.
For COc1cccc(-c2nc(NC(C)C)c3ccccc3n2)c1O the results were TexasRed fluor -10%, TRb-SRC2 inh 4%, Tau fluor cs 16µM*[quencher], Tau fibril FP 10% and Tau fibril ThT 18µM*.
Screening Oc1cc2c(cc1O)C(c1ccccc1)CNCC2 (stereo unspecified) returned TexasRed fluor -4%, TRb-SRC2 inh 2%, Tau fluor cs inconclusive, Tau fibril FP inconclusive and Tau fibril ThT inconclusive.
For COc1ccc(NC(=S)NNC(=S)Nc2cccc(C(F)(F)F)c2)cc1 the results were TexasRed fluor -2%, TRb-SRC2 inh 2%, Tau fluor cs 14µM*[quencher], Tau fibril FP 0% and Tau fibril ThT inconclusive.
`CCOC(=O)c1c(NC(=O)c2ccccc2Br)sc2c1CCc1ccccc1-2` gave TexasRed fluor 0%, TRb-SRC2 inh -14%, Tau fluor cs -28%, Tau fibril FP inconclusive and Tau fibril ThT 28µM*.
CC1=C/C(=C\c2ccc3c(c2)OCO3)C(=O)S1 was read as TexasRed fluor -1%, TRb-SRC2 inh -8%, Tau fluor cs -15%, Tau fibril FP -13% and Tau fibril ThT 6.3µM*.
For O=C(NC(=S)N1CCCCC1)c1csc([N+](=O)[O-])c1 the results were TexasRed fluor -2%, TRb-SRC2 inh 0%, Tau fluor cs 6%, Tau fibril FP -1% and Tau fibril ThT 6%.
`CCC(C)(C)C1CCC(O)CC1` (stereo unspecified) gave TexasRed fluor 1%[201 µM] and TRb-SRC2 inh 1%[201 µM].
`O=S(=O)(Nc1ccc(Br)cc1)c1ccc2nc(-c3ccccc3)[nH]c2c1` gave TexasRed fluor -1%, TRb-SRC2 inh 4%, Tau fluor cs inconclusive, Tau fibril FP 16µM* and Tau fibril ThT 16%.
For COc1cc(CN(C(=O)c2ccc(C)cc2)C2CCS(=O)(=O)C2)cc(OC)c1OC (stereo unspecified) the results were TexasRed fluor 2%, TRb-SRC2 inh -2%, Tau fluor cs -5%, Tau fibril FP 0% and Tau fibril ThT -3%.
For Nc1cccc2nsnc12 the results were TexasRed fluor 1%, TRb-SRC2 inh 4%, Tau fluor cs -16%, Tau fibril FP inconclusive and Tau fibril ThT 28µM*.
Screening CCc1nn(CC(=O)NC2CC2)c(=O)c2cc3ccccc3n12 returned TexasRed fluor 10%, TRb-SRC2 inh 10%, Tau fluor cs -4%, Tau fibril FP 1% and Tau fibril ThT -2%.
`Cc1ccc2oc(C(=O)Nc3ccc(S(=O)(=O)N(C)c4ccccc4)cc3)cc(=O)c2c1` gave TexasRed fluor 100µM*[quencher], TRb-SRC2 inh -10%, Tau fluor cs inconclusive, Tau fibril FP inconclusive and Tau fibril ThT -6%.
`CC[C@H](C)[C@H](NC(=O)CNC(=O)[C@H](CCCNC(=N)N)NC(=O)CNC(=O)[C@@H](NC(=O)[C@H](Cc1ccc(O)cc1)NC(=O)[C@H](Cc1c[nH]c2ccccc12)NC(=O)[C@H](C)NC(=O)[C@@H]1CCCN1C(=O)[C@H](CC(N)=O)NC(=O)[C@@H](NC(=O)[C@H](CC(=O)O)NC(=O)[C@@H]1CCCN1C(=O)[C@@H](N)[C@@H](C)O)[C@@H](C)CC)[C@@H](C)O)C(=O)N[C@@H](CCCNC(=N)N)C(=O)N1CCC[C@H]1C(=O)N[C@H](C(=O)NCC(=O)N[C@@H](CCCNC(=N)N)C(=O)N[C@@H](Cc1ccccc1)C(N)=O)C(C)C` gave TexasRed fluor -8% and TRb-SRC2 inh -4%.
For CC(C1CC2CCC1C2)n1c(-c2cccs2)n[nH]c1=S (stereo unspecified) the results were TexasRed fluor -2%, TRb-SRC2 inh 4%, Tau fluor cs -9%, Tau fibril FP 4% and Tau fibril ThT -12%.
Screening CC1=C(C#N)C(c2ccccc2)C2=C(N1)c1ccccc1C2=O (stereo unspecified) returned TexasRed fluor -2%, TRb-SRC2 inh 0%, Tau fluor cs 25µM*[quencher], Tau fibril FP -12% and Tau fibril ThT 13µM*.
Screening COC(=O)C1=NOC2(C=C(Br)C(OC)=C(Br)C2=O)C1 (stereo unspecified) returned TexasRed fluor -1%[11.2 µM], TRb-SRC2 inh 6%[11.2 µM], Tau fluor cs -23%[11.6 µM], Tau fibril FP inconclusive and Tau fibril ThT 4µM*.
`O=C(NNc1c2ccccc2nc2ccccc12)C(O)c1ccccc1` (stereo unspecified) gave TexasRed fluor -3%, TRb-SRC2 inh -3%, Tau fluor cs inconclusive, Tau fibril FP 11% and Tau fibril ThT 14µM*.
